PubChem BioAssay (NCI)
“And” between values parts separate entries of the source, which are not always exact repeats. Equal values may be shown once. This is part of a sample that, as a whole, favours compounds with a hit. Of some 83,000 tested, about 20% had one in any assay.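 Cell lines were cultured in 96-well plates, exposed to a single compound concentration, and assessed for percent growth 48 hours later.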 The source made the active and inactive calls. Rule for the calls: active = growth percent below 10; inactive = the rest.

What follows are molecules tested on MDA-MB-468 breast (assay: NCI-60 one-dose screen, 48 h (100 = growth as untreated, 0 = no growth, -100 = all killed)). Conditions: 10 µM unless noted.

Structure (SMILES)	growth
Cc1ccc2sc3c(c2c1)OC(N)=C(C#N)C3c1ccc(Cl)cc1 (stereo not given)	-18.7% (active)
CC1(c2ccccc2)OC1C(=O)O (stereo not given)	99.2% (inactive)
CCOC(=O)c1c(C)cc(=O)oc1C	105% (inactive)
CCN(C(=O)c1ccc2c3c(cccc13)C=C2)c1ccccc1	84.3% (inactive)
O=C(Nc1cccc(Br)c1)Oc1ccc(Cl)c2cccnc12	-9.1% [100 µM] (active)
CCCNc1ccc(C2=NCCCN2)cc1	87.9% (inactive)
COc1cc(OC)c(/C=C/S(=O)(=O)Cc2ccc(OC)c(NC(=O)CCC(=O)NO)c2)c(OC)c1	40.4% (inactive)
CN1CCN(CCNc2nc(-c3cccc(NS(=O)(=O)c4cccc5c(N(C)C)cccc45)c3)cs2)CC1	42.9% (inactive)
C=C1C(=O)O[C@H]2[C@H]1CC/C(COC(=O)CCSCCC(=O)OC/C1=C/CC[C@@]3(C)O[C@H]3[C@H]3OC(=O)C(=C)[C@@H]3CC1)=C\CC[C@@]1(C)O[C@@H]21	-23.6% (active)
O=C1C2CC3C(CC2C(=O)[N]1[Sn]([c]1ccccc1)([c]1ccccc1)[c]1ccccc1)C1(Cl)C(Cl)=C(Cl)C3(Cl)C1(Cl)Cl (stereo not given)	-83.1% (active)
Cc1ccc(Nn2c(SCC(=O)Nc3nc(-c4ccccc4)cs3)nc(C)c2C)cc1	17.7% (inactive)
COc1cc(OC)c(C(=O)/C=C/c2cc3c(cc2OCc2ccccc2)OC(C)(C)CC3)cc1CC=C(C)C	26.2% (inactive)
N=C(N)c1ccc(-c2ccc(-c3ccc(-c4cccs4)s3)s2)cc1	96.5% (inactive)
NS(=O)(=O)c1ccc(NC2=C(Cl)C(=O)c3ccccc3C2=O)cc1	-67% (active)
CC/C(=C(/c1ccc(OCCN(C)C)cc1)c1ccc(OC(=O)CCC(=O)c2c(C)[nH]c(/C=C3\N=C(c4ccc[nH]4)C=C3OC)c2C)cc1)c1ccccc1	53.4% (inactive)
C/C(=C\c1ccccc1)C(O)C(=O)c1nc2ccc([N+](=O)[O-])cc2[nH]c1=O (stereo not given)	89.7% (inactive)
C=CCc1cc(C(C)=O)cc(OC)c1O	90.6% (inactive)
N/C(=N\C(N)=N\c1nc2ccccc2s1)c1cccc(Br)c1	90.6% (inactive)
Cc1ccc(C(=O)c2ccc(CC(=O)N=Nc3c(O)[nH]c4ccc(OC(F)(F)F)cc34)n2C)cc1	108% (inactive)
C=C1CC[C@@H]2[C@](C)(COC(C)=O)[C@H](OC(C)=O)CC[C@@]2(C)[C@@H]1CC(NCc1ccccc1)C1=CCOC1=O (stereo not given in full)	22.9% (inactive)

Structure (SMILES)	growth
COc1cc(Cc2cc(-c3ccc(Cl)cc3)n[nH]c2=O)ccc1O	73.9% (inactive)
CC(=O)Nc1ccc2c(c1)c(NC(C)=O)nn2C(=O)Nc1ccc(Cc2ccccc2)cc1	80.1% (inactive)
COc1cc(CNC(=O)CCCC/C=C/C(C)C)ccc1OCc1cn(-c2ccc(C(F)(F)F)cc2)nn1	84.8% (inactive)
O=C1CCCCCCCCC(O)C(O)CCCC(c2cccs2)O1 (stereo not given)	95.5% (inactive)
COc1ccc2c(c1)C=C1CSCC3=Cc4cc(OC)ccc4OC13O2	21.3% (inactive)
Cc1nc(-c2ccc(Cl)cc2)ccc1NC(=O)Nc1cccc(C(F)(F)F)c1	98.5% (inactive)
CC(C)(C)n1cc(-c2ccnc(NCCNS(=O)(=O)c3ccc(F)cc3)c2)c(-c2cccc(O)c2)n1	8.72% (active)
COc1ccc(-c2c(-c3ccccc3)noc2N)cc1OC	85.7% (inactive)
COc1ccc2c(c1OC)C(=O)O[C@H]2[C@H]1c2c(cc3c(c2OC)OCO3)CCN1C	90.3% (inactive)
O=C1/C(=C/c2ccc(Cl)cc2)COc2ccc(O)c(O)c21	-15.3% (active)
O=C(N/N=c1/ccoc2cccnc12)N1CCN(c2ncccn2)CC1	2.98% (active)
CN1CCN(c2ccc(Nc3ncc(Cl)c(NC[C@@H]4CCCO4)n3)cc2)CC1	30.7% (inactive)
Cn1c(-c2ccccc2)cc(=O)n1-c1ccccc1	105% (inactive)
C(=C\c1nccc2c1[nH]c1ccccc12)/c1ccccc1	-54% (active)
COc1cc(-c2nc3cc(Cl)c(Cl)cc3[nH]2)ccc1OCC(=O)NN	100% (inactive)
Cc1ccccc1NC1CC(=O)N(c2ccc(Cl)cc2Cl)C1=O (stereo not given)	105% (inactive)
O=C(CN1C(=O)CSC1=O)Nc1ccc(C(=O)/C=C/c2cc3ccccc3nc2Cl)cc1	48.7% (inactive)
O=C(COc1cc(O)c2c(=O)cc(-c3ccccc3)oc2c1)Nc1ccccc1C(F)(F)F	67.6% (inactive)
CCN(CC)CCNC(=O)c1c(C)[nH]c(/C=C2\C(=O)Nc3ccc(F)cc32)c1C	-56.4% (active)
O=C(CCl)c1ccc2c(c1)Nc1ccccc1S2	75.7% (inactive) and 64.9% (inactive)
